# Source: the supplement of paper PMC8728848
# This excerpt belongs to a sample that is enriched for the strongest signals.
# B1: SAG1 (Toxoplasma gondii), P13664 (protein)
# chain: MSVSLHHFIISSGFLTSMFPKAVRRAVTAGVFAAPTLMSFLRCGVMASDPPLVANQVVTCPDKKSTAAVILTPTENHFTLKCPKTALTEPPTLAYSPNRQICPAGTTSSCTSKAVTLSSLIPEAEDSWWTGDSASLDTAGIKLTVPIEKFPVTTQTFVVGCIKGDDAQSCMVTVTVQARASSVVNNVARCSYGADSTLGPVKLSAEGPTTMTLVCGKDGVKVPQDNNQYCSGTTLTGCNEKSFKDILPKLTENPWQGNASSDKGATLTIKKEAFPAESKSVIIGCTGGSPEKHHCTVKLEFAGAAGSAKSAAGTASHVSIFAMVIGLIGSIAACVA
# How the values were obtained:
# Assay in all cases: glycan array binding signal (z-score within array); higher = stronger binding
# Settings in all cases: glycan notation: IUPAC condensed, linker removed
# [1] = target: Fuc(a1-2)Gal(b1-3)[Fuc(a1-4)]GlcNAc
# Method in brief: (§1)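 Glycan array binding is given as a within-array Z-score, which can be read as non-binding when negative. The arrays, 3228 of them, came from the Consortium for Functional Glycomics database and were retained only where the protein sequence was available. Z-scores were averaged across arrays of the same protein sequence at different concentrations or buffers and across linkers.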
# [2] = target: Fuc(a1-2)[Gal(a1-3)]Gal(b1-4)GlcNAc(b1-2)Man(a1-3)[Fuc(a1-2)[Gal(a1-3)]Gal(b1-4)GlcNAc(b1-2)Man(a1-6)]Man(b1-4)GlcNAc(b1-4)GlcNAc
# Method in brief: as §1
# [3] = target: Fuc(a1-2)[GalNAc(a1-3)]Gal(b1-3)GlcNAc(b1-2)Man(a1-3)[Fuc(a1-2)[GalNAc(a1-3)]Gal(b1-3)GlcNAc(b1-2)Man(a1-6)]Man(b1-4)GlcNAc(b1-4)GlcNAc
# Method in brief: as §1
# [4] = target: Fuc(a1-3)[Gal(b1-4)]GlcNAc(b1-2)Man(a1-3)[Fuc(a1-3)[Gal(b1-4)]GlcNAc(b1-2)Man(a1-6)]Man(b1-4)GlcNAc(b1-4)GlcNAc
# Method in brief: as §1
# [5] = target: Fuc(a1-3)[Gal(b1-4)]GlcNAc(b1-3)Gal(b1-3)[Fuc(a1-4)]GlcNAc
# Method in brief: as §1
# [6] = target: Gal(a1-3)Gal(b1-3)GlcNAc(b1-2)Man(a1-3)[Gal(a1-3)Gal(b1-3)GlcNAc(b1-2)Man(a1-6)]Man(b1-4)GlcNAc(b1-4)GlcNAc
# Method in brief: as §1
# [7] = target: Gal(b1-3)[GlcNAc(b1-6)]GalNAc
# Method in brief: as §1
# [8] = target: Gal(b1-4)GlcNAc(a1-6)Gal(b1-4)GlcNAc
# Method in brief: as §1
# [9] = target: Gal3S(b1-3)[Fuc(a1-4)]GlcNAc
# Method in brief: as §1
# [10] = target: Gal6S(b1-4)Glc
# Method in brief: as §1
# [11] = target: GalNAc(a1-3)Gal
# Method in brief: as §1
# [12] = target: GlcNAc(a1-4)Gal(b1-4)GlcNAc(b1-3)Gal(b1-4)GlcNAc(b1-3)Gal(b1-4)GlcNAc
# Method in brief: as §1
# [13] = target: GlcNAc(a1-4)Gal(b1-4)GlcNAc(b1-3)Gal(b1-4)[Fuc(a1-3)]GlcNAc(b1-3)Gal(b1-4)[Fuc(a1-3)]GlcNAc
# Method in brief: as §1
# [14] = target: Man(a1-3)[Man(a1-6)]Man(a1-6)[Man(a1-3)]Man
# Method in brief: as §1
# [15] = target: Neu5Ac(a2-3)Gal(b1-3)GalNAc(b1-4)[Neu5Ac(a2-3)]Gal(b1-4)Glc
# Method in brief: as §1
# [16] = target: Neu5Ac(a2-3)Gal(b1-3)GlcNAc
# Method in brief: as §1
# [17] = target: Neu5Ac(a2-3)Gal(b1-4)GlcNAc(b1-3)Gal(b1-4)GlcNAc(b1-3)Gal(b1-4)GlcNAc
# Method in brief: as §1
# [18] = target: Neu5Ac(a2-3)Gal(b1-4)GlcNAc(b1-3)Gal(b1-4)[Fuc(a1-3)]GlcNAc
# Method in brief: as §1
# [19] = target: Neu5Ac(a2-3)Gal(b1-4)GlcNAc(b1-6)[Neu5Ac(a2-3)Gal(b1-3)]GalNAc
# Method in brief: as §1
# [20] = target: Neu5Ac(a2-3)Gal(b1-4)[Fuc(a1-3)]GlcNAc(b1-3)GalNAc
# Method in brief: as §1
# [21] = target: Neu5Ac(a2-3)Gal(b1-4)[Fuc(a1-3)]GlcNAc6S
# Method in brief: as §1
# [22] = target: Neu5Ac(a2-6)Gal(b1-4)GlcNAc(b1-2)Man(a1-6)[GlcNAc(b1-2)Man(a1-3)]Man(b1-4)GlcNAc(b1-4)GlcNAc
# Method in brief: as §1
# [23] = target: Neu5Ac(a2-6)GlcNAc(b1-4)GlcNAc(b1-4)GlcNAc
# Method in brief: as §1
# [24] = target: Neu5Ac(a2-8)Neu5Ac(a2-8)Neu5Ac(a2-8)Neu5Ac(a2-3)[GalNAc(b1-4)]Gal(b1-4)Glc
# Method in brief: as §1
# [25] = target: Neu5Gc(a2-3)Gal(b1-3)[Fuc(a1-4)]GlcNAc
# Method in brief: as §1
binder,measurement,setting,value
B1,glycan array binding signal (z-score),[1],0.139
same,glycan array binding signal (z-score),[2],0.615
same,glycan array binding signal (z-score),[3],-0.505
same,glycan array binding signal (z-score),[4],1.86
same,glycan array binding signal (z-score),[5],-0.232
same,glycan array binding signal (z-score),[6],1.47
same,glycan array binding signal (z-score),[7],-0.229
same,glycan array binding signal (z-score),[8],-0.386
same,glycan array binding signal (z-score),[9],7.52
same,glycan array binding signal (z-score),[10],-0.579
same,glycan array binding signal (z-score),[11],-0.761
same,glycan array binding signal (z-score),[12],0.265
same,glycan array binding signal (z-score),[13],2.24
same,glycan array binding signal (z-score),[14],-0.442
same,glycan array binding signal (z-score),[15],0.728
same,glycan array binding signal (z-score),[16],0
same,glycan array binding signal (z-score),[17],-0.703
same,glycan array binding signal (z-score),[18],1.71
same,glycan array binding signal (z-score),[19],1.61
same,glycan array binding signal (z-score),[20],3.63
same,glycan array binding signal (z-score),[21],-0.651
same,glycan array binding signal (z-score),[22],-0.2
same,glycan array binding signal (z-score),[23],-0.384
same,glycan array binding signal (z-score),[24],-0.241
same,glycan array binding signal (z-score),[25],0.031
